Results reported in PubChem BioAssay AID372 (MTDP, 2006).
Among all 100,000 compounds or so, about 770 (0.77%) were called active. No stated cut-off is given here; in the data, active means inhibition above about 50%; inactive means the rest. The full list was thinned out, with actives kept by preference.

biological target: Gag-Pol polyprotein (Human immunodeficiency virus type 1 group M subtype B (isolate HXB2)) (UniProt P04585); assay: RNase H inhibition, HIV 1 Gag Pol polyprotein, FRET biochemical assay, screening (AID 372); conditions: HIV-1 RT RNase H, FRET RNA/DNA substrate fluorescence; at 10 µM; hits give high values

Compound | inhibition
O=C(Cc1ccc(Cl)cc1)Nc1ccc2nn(-c3ccc(Cl)cc3)nc2c1 | 51% (active)
COc1ccc(/C=C/C(=O)NC(=S)Nc2ccc(S(=O)(=O)N=C(N)N)cc2)cc1 | 57% (active)
CC(=O)Oc1ccc(/C=C2/N=C(c3cccc([N+](=O)[O-])c3)OC2=O)cc1 | 14% (inactive)
COc1ccc(/C=C/C(=O)c2ccc(I)cc2)cc1 | 8% (inactive)
COc1ccc(S(=O)(=O)N(CC(=O)Nc2ccc(C(N)=O)cc2)c2ccc(C)cc2)cc1OC | 4% (inactive)
Cc1nnc(SCC(=O)NC(C)c2ccccc2)[nH]c1=O (configuration not stated) | 0% (inactive)
NNC(=O)CN1C(c2ccccc2)=Nc2ccc(Br)cc2C1c1ccccc1 (configuration not stated) | 15% (inactive)
O=C(NN1C(=O)/C(=C/c2ccc(O)c(O)c2)SC1=S)c1ccccc1Br | 50% (active)
CCCOC(=O)C1=C(C)NC2=C(C(=O)CCC2)C1c1cccc(O)c1 (configuration not stated) | 2% (inactive)
Oc1ccc(Nc2nc(-c3ccc(Br)cc3)cs2)cc1 | 21% (inactive)
O=C1NC(=S)S/C1=C\c1cc([N+](=O)[O-])ccc1OCCOc1ccccc1Cl | 55% (active)
CCOc1cc(C(=S)N2CCCCC2)cc(I)c1O | 59% (active)
Ic1cccc(-c2nc(-c3ccncc3)no2)c1 | 59% (active)
COc1ccc(C2/C(=C(/O)c3ccccc3)C(=O)C(=O)N2c2ccc(C)cc2)cc1 (configuration not stated) | 7% (inactive)
Cc1n[nH]c(C)c1Sc1ccc(Br)cc1 | 50% (active)
COc1cccc(Nc2nnc(-c3cc4cc(OC)ccc4oc3=O)s2)c1 | 43% (inactive)
Cc1ccc(N=C2NC(=O)/C(=C\c3ccc(C)o3)S2)cc1 | 52% (active)
CC(=O)Oc1ccc(-c2cccc(C(=O)Nc3ccccc3Cl)c2)cc1 | 16% (inactive)
Cc1ccc([N+](=O)[O-])cc1/C=C1/SC(=S)N(c2cccc(C(F)(F)F)c2)C1=O | 5% (inactive)
COc1ccc(C(=O)NC(=S)Nc2ccc(Br)cc2)cc1[N+](=O)[O-] | 0% (inactive)
COC(=N)/C(C#N)=C/c1c(O)n(-c2c(Cl)cccc2Cl)c2ccccc12 | 1% (inactive)
O=C(O/N=C(/c1ccccc1)c1ccncc1)c1ccc(Cl)cc1Cl | 18% (inactive)

Compound | inhibition
CC(=O)c1ccc(C)cc1OC(=O)c1ccc(Cl)cc1 | 21% (inactive)
O=C(NN1C(=O)c2ccc(C(=O)c3ccc4c(c3)C(=O)N(NC(=O)c3ccncc3)C4=O)cc2C1=O)c1ccncc1 | 0% (inactive)
O=C(O)c1ccc(-c2ccc(/C=C3\SC(=S)N(c4ccc([N+](=O)[O-])cc4)C3=O)o2)cc1 | 49% (inactive)
Cc1ccccc1S(=O)(=O)N=C1C=CC(=O)C(Cl)=C1 | 11% (inactive)
CN(c1ccc(C(=O)Nc2ccccc2F)cc1)S(=O)(=O)c1ccccc1 | 9% (inactive)
O=C(Nc1ccc(I)cn1)C12CC3CC(CC(C3)C1)C2 | 7% (inactive)
CCOc1ccc(C(=O)NC(=S)Nc2ccc(C)cc2)cc1Br | 11% (inactive)
C=CCOc1ccc(/C=C2\SC(N3CCN(c4ccccc4)CC3)=NC2=O)cc1 | 13% (inactive)
N#C/C(=C/c1ccc(Cl)cc1)C(=O)Nc1ccc(Cl)cc1 | 3% (inactive)
CCOc1cccc2c1N(C(=O)c1ccccc1)C(C)(C)C(=S)C2=C1SC(C(=O)OC)=C(C(=O)OC)S1 | 45% (inactive)
COc1ccc(-c2nc3cc(NC(=S)NC(=O)c4ccccc4OC)ccc3o2)cc1Cl | 13% (inactive)
COc1ccc(-n2c(C)cc(/C=C(\C#N)C(=O)Nc3ccccc3)c2C)cc1 | 11% (inactive)
CCOc1ccc(OCCCCOc2ccccc2C)cc1 | 18% (inactive)
O=C(COc1ccccc1[N+](=O)[O-])Nc1ccc2oc(-c3cc(Br)ccc3Cl)nc2c1 | 49% (inactive)
O=C(c1ccccc1)c1ccc(O)c(O)c1 | 60% (active)
COc1cc(C(=O)N/N=C/c2ccc(OC)c(OC)c2C(=O)O)cc(OC)c1OC | 0% (inactive)
O=C(N/N=C/c1cccc(/C=N/NC(=O)c2cccnc2)c1)c1cccnc1 | 0% (inactive)
O=C(O)c1cccc(N2C(=O)c3ccc(Br)cc3C2=O)c1 | 1% (inactive)
CCc1ccc2[nH]c3nc(NN)nnc3c2c1 | 5% (inactive)
COc1ccc(S(=O)(=O)Nc2cccc(C(F)(F)F)c2)cc1 | 0% (inactive)
O=C(Nc1ccc2oc(-c3ccccc3)nc2c1)c1ccc2ccccc2c1 | 19% (inactive)
O=C(N/N=C/c1ccc(Cl)c([N+](=O)[O-])c1)c1ccc(O)cc1 | 22% (inactive)

Compound | inhibition
O=C1NC(=Nc2ccc(F)cc2)S/C1=C/c1ccc(-c2ccc([N+](=O)[O-])cc2)o1 | 51% (active)
Cc1ccccc1OCCOc1ccccc1/C=c1\sc2nc3ccccc3n2c1=O | 9% (inactive)
O=C(/C=C/c1cccc([N+](=O)[O-])c1)Nc1ccc(-c2nc3ccccc3o2)cc1 | 54% (active)
Cc1ccc(-n2nc3cc(C)c(NC(=O)c4cc(Cl)ccc4Cl)cc3n2)cc1 | 5% (inactive)
N#C/C(=C\c1ccccc1[N+](=O)[O-])C(N)=O | 0% (inactive)
COc1ccc(C(=O)Nc2ccc(NC(=O)c3cc4ccccc4o3)c(OC)c2)cc1Br | 6% (inactive)
CC(C)(C)c1ccc(CNc2cc(N3CCOCC3)ccc2[N+](=O)[O-])cc1 | 0% (inactive)
Cc1ccc(N2C(=O)NC(=O)/C(=C/c3ccc(-c4ccc(Cl)cc4Cl)o3)C2=O)cc1 | 36% (inactive)
COc1ccc(/C=C(\C#N)c2nc(-c3ccc(OC)c(OC)c3)cs2)cc1O | 25% (inactive)
CCN(CC)C(=O)C(=O)N/N=C/c1ccco1 | 5% (inactive)
O=C(Cc1ccc(Cl)cc1)Nc1ccc2oc(-c3cccc(Cl)c3)nc2c1 | 52% (active)
CCOc1ccc(N(CC(N)=O)S(=O)(=O)c2ccc(SC)cc2)cc1 | 0% (inactive)
O=C(Nc1nc2ccc3ccccc3c2s1)c1cccc(Cl)c1 | 5% (inactive)
N#C/C(=C\Nc1ccccc1Cl)c1nc(-c2ccc(Br)cc2)cs1 | 2% (inactive)
O=C1C2C3C=CC(C3)C2C(=O)N1/N=C/c1ccccc1I (configuration not stated) | 0% (inactive)
CC1=C(C(=O)Nc2ccc(Br)cc2)C(c2ccc(Br)cc2)NC(=S)N1 (configuration not stated) | 11% (inactive)
CC(Oc1ccc(Br)cc1)C(=O)N/N=C/c1ccc(N(C)C)cc1 (configuration not stated) | 8% (inactive)
COc1ccc(OC)c(NC(=O)CN(c2ccc(C(C)C)cc2)S(=O)(=O)c2ccccc2)c1 | 8% (inactive)
CCOc1ccc(C(=O)Nc2ccc([N+](=O)[O-])cc2OC)cc1Cl | 14% (inactive)
COc1ccc2ccccc2c1/C=C1/SC(NC(C)=O)=NC1=O | 52% (active)
CCc1c(C)c2ccc(OC)c(C)c2oc1=O | 8% (inactive)
CCOC(=O)C1=C(C)N=c2s/c(=C\c3ccccc3O)c(=O)n2C1c1ccc(Cl)cc1 (configuration not stated) | 21% (inactive)

Compound | inhibition
Cc1ccc(/C(O)=C2\C(=O)C(=O)N(CCCC(=O)O)C2c2ccc(F)cc2)cc1 (configuration not stated) | 4% (inactive)
O=C1NC(=S)N(c2ccc(Br)cc2)C(=O)/C1=C/C=C/c1ccco1 | 16% (inactive)
O=C1NC(=S)N(c2ccc(Cl)cc2)C(=O)/C1=C/c1ccc(-c2ccc(F)cc2)o1 | 25% (inactive)
Cc1cccc(N2CCN(C(=O)c3ccc(Br)cc3)CC2)c1C | 18% (inactive)
Cn1c(=O)c2[nH]c(N/N=C(/C#N)C(N)=O)nc2n(C)c1=O | 8% (inactive)
CCOc1ccc(C(=O)NC(=S)Nc2ccc3oc(-c4cccnc4)nc3c2)cc1[N+](=O)[O-] | 4% (inactive)
CCCC(=O)N1c2c(C)cccc2C(Nc2ccccc2C)CC1C (configuration not stated) | 12% (inactive)
O=C(Nc1cccc(Cl)c1)OCCOc1ccccc1 | 48% (inactive)
Cc1ccc(OCC(=O)Nc2nc(-c3ccccc3)cs2)c(C)c1 | 5% (inactive)
CC(=O)Nc1ccc2oc(-c3ccc(Cl)cc3)nc2c1 | 9% (inactive)
CC(C)(C)c1cc(C(=O)NCC(=O)OCC(=O)c2ccccc2)cc(C(C)(C)C)c1 | 18% (inactive)
CCc1ccc(N2C(=O)/C(=C/c3ccc(I)o3)C(=O)NC2=S)cc1 | 97% (active)
COc1cc(N2Cc3ccccc3C2)ccc1/C=C1\C(=O)NC(=O)N(Cc2ccco2)C1=O | 51% (active)
CCOC(=O)c1c(N)n(CCOC)c2nc3ccccc3nc12 | 0% (inactive)
CCC(=O)Nc1ccc(NC(=S)NC(=O)c2cccc(F)c2)cc1 | 11% (inactive)
C/C=C/c1ccc(OCCOCCOc2cccc(C)c2C)c(OC)c1 | 15% (inactive)
NC(=O)c1ccccc1NC(=O)c1cccc([N+](=O)[O-])c1 | 7% (inactive)
COc1cc(/C=C2\SC(=S)N(C3CCCCC3)C2=O)ccc1O | 8% (inactive)
COc1ccc(NC(=O)c2c(NC(=O)c3ccco3)sc(-c3ccccc3)c2C)cc1 | 12% (inactive)
CC1CCN(C(=O)CCCN2C(=O)c3cccc4cccc(c34)C2=O)CC1 | 56% (active)
Cc1cc(Oc2cc(NC(=O)c3cc(-c4ccccc4)nc4ccccc34)cc([N+](=O)[O-])c2)ccc1Cl | 0% (inactive)
